# Compounds without any hit were thinned out: in the full panel of roughly 83,000, 20% have a hit.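 Testing used 96-well plates and a 48-hour single-concentration exposure. Example: -40 means 40% of the starting cells died.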 A number with no mark means an inactive call. The source made the active and inactive calls. How the source made its calls: active means growth percent below 10; inactive means the rest.
# Assays:
# Assay in all cases: NCI-60 one-dose screen, 48 h (100 = growth as untreated, 0 = no growth, -100 = all killed)
# Conditions in all cases: 10 µM unless noted
# [1] = test system: SR leukemia
# [2] = test system: RPMI-8226 leukemia
# [3] = test system: OVCAR-8 ovarian
# [4] = test system: OVCAR-5 ovarian
# [5] = test system: OVCAR-4 ovarian
# [6] = test system: SK-OV-3 ovarian
# [7] = test system: IGROV1 ovarian
# [8] = test system: OVCAR-3 ovarian
# [9] = test system: HS 578T breast
# [10] = test system: NCI/ADR-RES ovarian
# [11] = test system: T-47D breast
# [12] = test system: BT-549 breast
# [13] = test system: MDA-MB-435 melanoma
# [14] = test system: SW-620 colon
# [15] = test system: MCF7 breast
# [16] = test system: HCT-116 colon
# [17] = test system: HCC-2998 colon
# [18] = test system: KM12 colon
Structure (SMILES),growth [1],growth [2],growth [3],growth [4] [%],growth [5] [%],growth [6] [%],growth [7],growth [8],growth [9],growth [10] [%],growth [11],growth [12] [%],growth [13],growth [14],growth [15],growth [16],growth [17],growth [18]
O=C(O)CCCc1cnc2c3sccc3nc(SCc3c(Cl)cccc3Cl)n12,23.9%,51.6%,63.7%,80.5,59.7,36.5,54.1%,7.34% (active),39.5%,45.7,24.9%,44.8,6.44% (active),27.3%,26.5%,21.7%,81.1%,21.7%
Nc1nc(C(=O)N/N=C/c2ccc(N3CCOCC3)cc2)nn1-c1ccc(S(N)(=O)=O)cc1,104%,102%,101%,114,99.7,111,94%,104%,104%,102,108%,116,104%,99.9%,103%,101%,104%,103%
O=C1OCC2=C1C(c1cccc(C(F)(F)F)c1)c1cc3c(cc1N2CCO)OCO3 (stereo not drawn),15.7%,21%,23.3%,55,58.1,27.9,37.2%,-5.02% (active),31.4%,25,28%,55,-44.1% (active),23.3%,20.9%,21.4%,69.9%,24.9%
Cc1[nH]c(/C=C/C(=O)c2ccc(C(F)(F)F)c(F)c2)c(C)c1C(=O)NCC(C)C,85.6%,95.8%,89.4%,101,101,105,107%,112%,97.9%,98.9,88.2%,111,103%,102%,86%,96.7%,98.9%,101%
COc1ccc(/C=C/C(=O)c2ccc(Nc3nc(Nc4ccc(F)cc4)nc(Nc4ccc(Cl)cc4)n3)cc2)cc1,-2.35% (active),58.5%,97.1%,111,98,122,81.2%,113%,101%,92.4,67.3%,116,97.3%,104%,72.2%,91.8%,51.3%,166%
N#Cc1c(-c2cccc([N+](=O)[O-])c2)cc(-c2ccc(Nc3nc(Nc4ccc(F)cc4)nc(Nc4ccc(F)cc4)n3)cc2)nc1N,62.9%,52.3%,89.1%,102,114,143,90.9%,100%,87.9%,101,115%,173,112%,108%,291%,108%,113%,114%
CCc1cccc(Sc2cc(C(=O)N3Cc4ccc(OCCN(C)C)cc4C3)ccc2O)c1,19.9%,29.3%,24.1%,110,53.2,37.7,59.8%,67.3%,95.4%,50.4,37.2%,70.1,64.1%,41.9%,24.8%,49.5%,75%,23.5%
Clc1ccc(-c2cn3ccsc3n2)c(Cl)c1Cl,49.9%,67.5%,95.7%,88.5,74.1,118,77.2%,93.3%,84.3%,99.6,31.7%,86.3,96.6%,96.8%,0.866% (active),91.7%,92.5%,98.1%
Cc1nn(-c2ccccc2)c(/N=C/N(C)C)c1/C=C/C(=O)c1ccc(Cl)cc1,23.4%,6.91% (active),101%,81.7,98.3,111,81.2%,103%,92.2%,86.9,101%,87.3,98.4%,93.3%,85.9%,74.7%,101%,101%
O=C(CSc1nc2ccc([N+](=O)[O-])cc2[nH]1)Nc1ccc(Br)cc1,22.9%,6.95% (active),52.5%,85.7,34.4,44.7,63.8%,39.3%,78.7%,59.3,8.75% (active),50.4,46.5%,74.5%,64.5%,28.2%,79.6%,56.2%
Cc1nn(-c2ccccc2)c(N2CCCCC2)c1/C=N/NC(=O)Cn1c(=O)sc2ccccc21,93.9%,65%,81.1%,82.9,79.3,89,67.2%,81.9%,78.7%,74.9,60.3%,79.9,87.9%,81%,67.3%,77.1%,68.4%,54%
Nc1c(C(=O)Nc2ccncc2)sc2nc3c(cc12)CCCCC3,43.6%,47.2%,65.2%,83.4,55.8,75.8,98.9%,88.9%,85.1%,75.5,25.7%,50.4,67%,105%,58.5%,66.4%,85.3%,75.6%
CCOC(=O)c1c(NC(=O)c2ccc(C(C)(C)C)cc2)sc2cc(O)ccc12,87.9%,104%,92.7%,104,104,109,80.8%,110%,105%,89.2,82.7%,94.7,97.4%,91.7%,88.4%,92.7%,104%,86%
C#CC#CC#CC#CC#CC#CC#CC#CCC1OCC(COC(=O)O[C@@H](C(=O)O[C@H]2C[C@@]3(O)[C@@H](OC(=O)c4ccccc4)[C@@H]4[C@]5(OC(C)=O)CO[C@@H]5C[C@H](O)[C@@]4(C)C(=O)[C@H](OC(C)=O)C(=C2C)C3(C)C)[C@@H](NC(=O)c2ccccc2)c2ccccc2)O1 (stereo partly drawn),12.4%,7.03% (active),14.8%,18.8,59.5,41.9,22.2%,4.93% (active),-4.44% (active),93.5,36.6%,14.5,-73.5% (active),24.1%,16.1%,9.48% (active),1.97% (active),6.73% (active)
Cc1cc(C)c(-c2c(O)c(Br)c(-c3c(C)cc(C)c(Br)c3C)c(O)c2Br)c(C)c1Br,18.5%,26.3%,2.91% (active),64.9,23.7,46.7,-29.9% (active),-24.1% (active),41.5%,44.1,-19.4% (active),22.2,13.1%,3.38% (active),6.48% (active),9.25% (active),37.3%,12.2%
COC(=O)C1=Nc2ccc(F)cc2/C1=C\c1sc(Nc2ccc(O)cc2)nc1O,24.2%,62%,83%,98,64.8,102,68.5%,19.8%,46.1%,94.5,62.4%,35,0.954% (active),65.9%,22%,64%,79.3%,49.5%

# Source: PubChem BioAssay (NCI)
